# Reference: the supplement of paper PMC10037445
# Values joined by “and” are separate entries in the source; they are usually repeats but may differ in a detail not shown here. Identical values can stand only once. Whole data set: some 2,900 compounds, median “NF-kB SEAP reporter activity, fold change vs agonist alone” near 0.99, cut for the highest 2% near 2.6. This excerpt belongs to a sample that is enriched for the highest values.
# Key:
# RAW-Dual [1] = test: NF-kB SEAP reporter activity, fold change vs agonist alone; cytotoxicity flag (confluency mask): not cytotoxic; higher = enhanced NF-kB activity
# Method in brief: (§1)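 Cytotoxic wells were those whose IncuCyte confluency was below 70% of agonist controls in both mask sets. The cells were RAW-Dual macrophages at 50,000 cells/well in DMEM on 384-well plates, dosed with 50 nL of library stock by pin tool, stimulated with a PRR agonist 1 h later, and kept at 37 °C, 5% CO2 for 20 hours. IRF and NF-κB reporter activity, as fold change over agonist-alone wells, came from supernatant read by QuantiLuc luminescence and QuantiBlue absorbance, respectively.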
# RAW-Dual [2] = test: NF-kB SEAP reporter activity, fold change vs agonist alone; higher = enhanced NF-kB activity; conditions: library stock concentration (final ~1000-fold dilution): 10 mM
# Method in brief: as §1
# RAW-Dual [3] = test: NF-kB SEAP reporter activity, fold change vs agonist alone; cytotoxicity flag (confluency mask): cytotoxic (confluency <70% of control); higher = enhanced NF-kB activity
# Method in brief: as §1
# [4] = agonist: ODN 1826 (TLR9) 0.5 ug/mL
# [5] = agonist: Pam2CSK4 (TLR2/6) 0.1 ug/mL
# [6] = agonist: Pam3CSK4 (TLR2/1) 0.1 ug/mL
# [7] = cytotoxicity flag (confluency mask): not cytotoxic, agonist: Imiquimod (TLR7) […]
# [8] = cytotoxicity flag (confluency mask): not cytotoxic, agonist: MPLA (TLR4) […]
structure (smiles),measurement,setting,value
Cc1cc(C)c(CN2CCc3c(Cl)cc(-c4c(C)noc4C)c(Cl)c3C2=O)c(=O)[nH]1 (library stock concentration (final ~1000-fold dilution): 10 mM),NF-kB SEAP reporter activity,RAW-Dual [1]; agonist: LPS (TLR4) 0.1 ug/mL,2.16
same,NF-kB SEAP reporter activity,RAW-Dual [1]; [4],1.51
same,NF-kB SEAP reporter activity,RAW-Dual [1]; [5],0.917
same,NF-kB SEAP reporter activity,RAW-Dual [1]; [6],0.98
Cc1cc(C)c(CN2CCc3c(Cl)cc(-c4c(C)noc4C)c(Cl)c3C2=O)c(=O)[nH]1,NF-kB SEAP reporter activity,RAW-Dual [2]; [7],1.24
same,NF-kB SEAP reporter activity,RAW-Dual [2]; [8],1.64
C=C(C)C1CCC2(C(=O)O)CCC3(C)C(CCC4C5(C)CCC(OC(=O)CC(C)(C)C(=O)O)C(C)(C)C5CCC43C)C12 (configuration not stated) (library stock concentration (final ~1000-fold dilution): 10 mM),NF-kB SEAP reporter activity,RAW-Dual [3]; agonist: LPS (TLR4) 0.1 ug/mL,1.79
same,NF-kB SEAP reporter activity,RAW-Dual [3]; [4],0.735
same,NF-kB SEAP reporter activity,RAW-Dual [3]; [5],0.295
same,NF-kB SEAP reporter activity,RAW-Dual [3]; [6],0.532
C=C(C)C1CCC2(C(=O)O)CCC3(C)C(CCC4C5(C)CCC(OC(=O)CC(C)(C)C(=O)O)C(C)(C)C5CCC43C)C12 (configuration not stated),NF-kB SEAP reporter activity,"RAW-Dual [2]; cytotoxicity flag (confluency mask): cytotoxic (confluency <70% of control), agonist: Imiquimod (TLR7) […]",0.823
same,NF-kB SEAP reporter activity,"RAW-Dual [2]; cytotoxicity flag (confluency mask): cytotoxic (confluency <70% of control), agonist: MPLA (TLR4) […]",1.07
CCN(CC)Cc1ccc(C(=O)N(CCc2ccccc2OC)C2CCNC2)cc1 (configuration not stated),NF-kB SEAP reporter activity,RAW-Dual [2]; [7],0.518
same,NF-kB SEAP reporter activity,RAW-Dual [2]; [8],1.28
CCN(CC)Cc1ccc(C(=O)N(CCc2ccccc2OC)C2CCNC2)cc1 (configuration not stated) (library stock concentration (final ~1000-fold dilution): 10 mM),NF-kB SEAP reporter activity,RAW-Dual [1]; agonist: LPS (TLR4) 0.1 ug/mL,0.9
same,NF-kB SEAP reporter activity,RAW-Dual [1]; [4],0.312
same,NF-kB SEAP reporter activity,RAW-Dual [1]; [5],0.883
same,NF-kB SEAP reporter activity,RAW-Dual [1]; [6],0.613
C=C1CCC2C(C)(COC(=O)CCC(=O)O)C(OC(=O)CCC(=O)O)CCC2(C)C1/C=C/C1=CCOC1=O (configuration not stated) (library stock concentration (final ~1000-fold dilution): 10 mM),NF-kB SEAP reporter activity,RAW-Dual [1]; agonist: LPS (TLR4) 0.1 ug/mL,0.94
same,NF-kB SEAP reporter activity,RAW-Dual [1]; [4],0.908
same,NF-kB SEAP reporter activity,RAW-Dual [1]; [5],0.924
same,NF-kB SEAP reporter activity,RAW-Dual [1]; [6],1.06
C=C1CCC2C(C)(COC(=O)CCC(=O)O)C(OC(=O)CCC(=O)O)CCC2(C)C1/C=C/C1=CCOC1=O (configuration not stated),NF-kB SEAP reporter activity,RAW-Dual [2]; [7],0.926
same,NF-kB SEAP reporter activity,RAW-Dual [2]; [8],0.985
N#Cc1ccc2ncnc(NCCc3ccccc3)c2c1 (library stock concentration (final ~1000-fold dilution): 10 mM),NF-kB SEAP reporter activity,RAW-Dual [1]; agonist: LPS (TLR4) 0.1 ug/mL,2.76
same,NF-kB SEAP reporter activity,RAW-Dual [1]; [4],1.15
same,NF-kB SEAP reporter activity,RAW-Dual [1]; [5],1.51
same,NF-kB SEAP reporter activity,RAW-Dual [1]; [6],1.76
Nc1ccc2ncnc(NCCc3ccc(Oc4ccccc4)cc3)c2c1 (library stock concentration (final ~1000-fold dilution): 10 mM),NF-kB SEAP reporter activity,RAW-Dual [1]; agonist: LPS (TLR4) 0.1 ug/mL,1.57 and 1.15
same,NF-kB SEAP reporter activity,RAW-Dual [1]; [5],0.752 and 0.456
same,NF-kB SEAP reporter activity,RAW-Dual [1]; [6],1.02 and 0.73
N#Cc1ccc2ncnc(NCCc3ccccc3)c2c1,NF-kB SEAP reporter activity,RAW-Dual [2]; [7],0.984
same,NF-kB SEAP reporter activity,RAW-Dual [2]; [8],1.59
Cc1ccc(CNc2ncnc3ccc(-c4ccc(CO)o4)cc23)o1 (library stock concentration (final ~1000-fold dilution): 10 mM),NF-kB SEAP reporter activity,RAW-Dual [1]; agonist: LPS (TLR4) 0.1 ug/mL,1.16
same,NF-kB SEAP reporter activity,RAW-Dual [1]; [4],1.35
same,NF-kB SEAP reporter activity,RAW-Dual [1]; [5],1.21
same,NF-kB SEAP reporter activity,RAW-Dual [1]; [6],1.4
